Source: PubChem
CHT inh = inhibitors of human choline transporter CHT. B-score at 10 µM. CHT-expressing cells, membrane potential dye, choline response; active compounds read low. High affinity choline transporter 1 (Homo sapiens), Q9GZV3. AID 488975, 2010. 0.86% of 310,000 active;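 active = B-score over 3 SD under the library average, and starting fluorescence ratio not unusually high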;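 note: choline stimulus applied at its EC90 after an EC20 pre-addition; B-score computed on integrated fluorescence ratio after choline addition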
Target sequence (Q9GZV3 whole entry, looked up): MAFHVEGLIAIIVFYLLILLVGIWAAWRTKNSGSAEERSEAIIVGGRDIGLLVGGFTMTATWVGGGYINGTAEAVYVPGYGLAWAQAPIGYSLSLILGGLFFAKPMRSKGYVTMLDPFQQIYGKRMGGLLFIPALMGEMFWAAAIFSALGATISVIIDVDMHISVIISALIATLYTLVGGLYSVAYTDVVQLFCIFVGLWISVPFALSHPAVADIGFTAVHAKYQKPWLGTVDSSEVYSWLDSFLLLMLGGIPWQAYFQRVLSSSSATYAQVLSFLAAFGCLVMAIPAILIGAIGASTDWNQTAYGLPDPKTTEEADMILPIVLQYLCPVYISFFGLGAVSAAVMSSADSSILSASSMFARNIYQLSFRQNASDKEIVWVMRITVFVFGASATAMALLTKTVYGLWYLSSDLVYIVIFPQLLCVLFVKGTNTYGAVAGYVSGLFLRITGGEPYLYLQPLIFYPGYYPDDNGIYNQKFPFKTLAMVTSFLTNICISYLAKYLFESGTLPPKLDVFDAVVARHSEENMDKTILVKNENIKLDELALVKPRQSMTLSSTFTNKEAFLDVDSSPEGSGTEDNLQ
TMEM16A act = TMEM16A chloride channel activators or potentiators, primary screen, cell-based, HTS | Anoctamin-1 (Mus musculus), Q8BHY3 | HEK293 TMEM16A/YFP-H148Q/I152L, iodide quench fluorescence; active compounds read low | B-score at 10 µM | 0.3% of 340,000 active | AID 623877, 2012;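 active = fluorescence-ratio B-score plate-corrected deviation score at least 3 library SD below zero, with starting fluorescence score within 5 deviations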;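 note: channel opened by trigger with iodide after compound preincubation; score built on the fluorescence ratio of max minus min over baseline; more negative score means more quench and so TMEM16A activation or potentiation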
CHT PAM = CHT positive allosteric modulators, primary screen, cell-based, membrane potential dye, choline EC20; High affinity choline transporter 1 (Homo sapiens), Q9GZV3; CHT-expressing cells; active compounds read high; LV-AA mutant CHT in HEK293 cells; B-score at 10 µM; 0.49% of 310,000 active; AID 488977, 2010;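 active = initial fluorescence not abnormally high and integrated response B-score, plate-corrected, over 3 SD above library mean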
TMEM16A inh = TMEM16A chloride channel inhibitors, primary screen, cell-based, HTS; normalized B-score (activity score, 25-100; higher = stronger inhibition) at 10 µM; AID 588511, 2011; 1.2% of 310,000 active; HEK293 TMEM16A/YFP iodide influx fluorescence, ionomycin; Anoctamin-1 (Mus musculus), Q8BHY3;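 active = ratio plate-corrected score three or more library SD toward inhibition, starting fluorescence score within five deviations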;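 note: score derived from kinetic fluorescence span divided by baseline fluorescence per well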
CHT block conf = CHT inhibitors, confirmation, cell-based, membrane potential dye, duplicate; shares compounds with CHT inh; CHT-expressing cells, choline membrane potential dye; LV-to-AA substituted CHT, HEK293 cells; CHT activity remaining % of control (active compounds read low), % at 10 µM; 70% of 2,400 active; AID 493221, 2011;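 active = choline transporter activity left, mean of duplicates at 10 µM, below buffer-only control mean minus 3 SD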;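 note: depolarization triggered by choline at its EC90 following an EC20 pre-addition; 0% = hemicholinium-3 full block and 100% = buffer-only control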
HEK293 MPD ctr = membrane potential effects in parental HEK293, counter-screen for CHT inhibitor project, cell-based, membrane potential dye; shares compounds with CHT inh; membrane potential ratio readout (active if shifted either direction beyond buffer ±3SD; no single direction) at 10 µM; 4% of 2,400 active; choline response; active = decrease or increase beyond buffer ±3SD;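 note: parental cells lack the transporter so any hit is non-specific; ratio is peak minus trough fluorescence over baseline after EC90 choline challenge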
The depositor's hits bear a star; i = inactive; . = not tested or not shown; ! = repeats disagree. In the library only some 2.3% were active in any assay of this set; here they are far more common.

SMILES	CHT inh	TMEM16A act	CHT PAM	TMEM16A inh	CHT block conf	HEK293 MPD ctr
COC(=O)C1=C(c2ccc(F)cc2OCc2ccccc2)C[C@@H]2CC[C@H]1N2C(=O)NCc1cccc(C(F)(F)F)c1	.	i	.	.	.	.
C=CCn1c(O)c(C(CC)=NC(C)c2ccccc2)c(=O)[nH]c1=O (stereo unspecified)	-5*	i	i	i	49%*	i
OCC[N+]12CCC(CC1)C(C(O)(c1ccccc1)c1ccccc1)C2 (stereo unspecified)	i	i	i	i	.	.
CN(c1ccccc1)P(=O)(N1CC1)N1CC1	.	i	.	.	.	.
COC(=O)C1=C(c2ccc(OCc3ccccc3)cc2)C[C@@H]2CC[C@H]1N2C(=O)NC1CCN(Cc2ccccc2)CC1	.	i	.	.	.	.
COc1ccc(-n2c(-c3ccc(C)cc3)nc3ccccc3c2=O)cc1	i	-4.9*	i	i	.	.
CC(=O)OC1C(=O)OCC23CCC4(C)OC4C2OC2CC(OC(=O)C=CC=CC(=O)OCCC1C)C3(C)C21CO1 (stereo unspecified)	.	i	.	.	.	.
CCOc1cc2c(cc1OCC)-n1cccc1C(c1ccc(C)cc1C)NC2 (stereo unspecified)	i	i	i	i	.	.
C=C(C=O)CC1CC(O)[C@]2(C)OC3CC4OC5C[C@]6(C)O[C@]7(C)CCC8OC9C[C@]%10(C)OC%11C(C)=CC(=O)OC%11CC%10OC9C[C@@H](C)C8OC7CC6O[C@]5(C)CC5OC5C4OC3CC2O1 (stereo partly specified)	i	-8*	i	i	.	.
O=C(COc1ccc(Cl)cc1)N1CCN(Cc2ccccc2)CC1	i	i	i	i	.	.
CCOc1cc2c(cc1OCC)-n1cccc1C(c1cc(C)c(OC)cc1C)NC2 (stereo unspecified)	-5*	i	i	i	i	i
N=c1c2c(n(Cc3ccc(Cl)cc3Cl)c3c1CCC3)CCCC2	i	i	6.4*	i	.	.
CN1CCN(c2ccc([N+](=O)[O-])c(N)c2)CC1	i	i	i	i	.	.
O=[N+]([O-])/C=C/c1c(Cl)cccc1Cl	.	i	.	.	.	.
Brc1ccc2c(c1)C(OC1CN3CCC1CC3)c1ccccc1CS2 (stereo unspecified)	-6.5*	i	i	i	34%*	i
C[C@@H]1C(=O)O[C@H]2[C@H](O)[C@]34[C@@H]5OC(=O)[C@]3(OC3OC(=O)[C@H](O)C34[C@H](C(C)(C)C)[C@@H]5O)[C@@]12O (stereo partly specified)	.	i	.	.	.	.
C[C@]12CC[C@H](O)C[C@H]1CC[C@@H]1[C@@H]2CC[C@]2(C)C(=O)CC[C@@H]12	.	i	.	.	.	.
Clc1cc(I)cc(Cl)c1NC1=NCCN1	-7*	i	i	i	6.0%*	i
O=C(NC(Oc1ccccc1)C(Cl)(Cl)Cl)c1ccccc1 (stereo unspecified)	i	i	i	i	.	.
COC(=O)C1=C(c2cc3ccccc3o2)C[C@@H]2CC[C@H]1N2C(=O)N1CCCC1	-6.2*	i	i	i	65%*	i
c1ccc2c(c1)[IH]c1ccccc1-2	.	-5.8*	.	.	.	.
O=c1cccc2n1CC1CC2CN(Cc2cccc(Cl)c2Cl)C1 (stereo unspecified)	-5.4*	i	i	i	65%*	i
C[N+](C)(C)CCOC(=O)CBr	-8*	i	i	i	-8.4%*	i
C[C@]12CC[C@H](O)C[C@@H]1CC[C@@H]1[C@@H]2CC[C@]2(C)[C@@H](C(=O)O)C[C@@H]12	-14*	i	i	i	i	i
CCCC(=O)NC(Oc1ccccc1Cl)C(Cl)(Cl)Cl (stereo unspecified)	-5*	i	i	i	i	i
SMILES	CHT inh	TMEM16A act	CHT PAM	TMEM16A inh	CHT block conf	HEK293 MPD ctr
O=C(Nc1ccccc1)c1cc([N+](=O)[O-])ccc1N1CCNCC1	i	i	i	i	.	.
CC12Cc3cn[nH]c3C=C1CCC1C2CCC2(C)C1CCC2(C)O (stereo unspecified)	.	i	.	.	.	.
CC(=O)OCC[N+](C)(C)C	-7.5*!	-9.6*	i	i	25%*	i
COc1cc(/C=C2/C(=O)NC(=O)N(c3ccccc3)C2=O)ccc1O	i	i	i	i	.	.
CC12CC(=O)C3C(CCC4CC(=O)C=CC43C)C1CCC2=O (stereo unspecified)	.	i	.	.	.	.
CC(C)OCCCNC(=O)c1c(N)n(CC2CCCO2)c2nc3ccccc3nc12 (stereo unspecified)	-5.1*	i	i	i	i	i
CC1=CC2/C=C(\C)CCC(O)C(O)/C=C/C(=O)C23C(=O)NC(CC(C)C)C3C1C (stereo unspecified)	-6.5*	i	i	i	24%*	i
CCOc1cc(/C=C2/C(=O)NC(=O)N(c3ccc(CC)cc3)C2=O)ccc1OC(=O)c1cccs1	-6.6*	i	i	i	59%*	i
COc1ccc(OCC(=O)N2CCN(Cc3ccc(SC)cc3)CC2)cc1	i	i	i	100*	.	.
c1cc2c(cc1NC1=NCCO1)CCCC2	.	i	.	.	.	.
c1ccc2c(CN3CCCCCCC3)c[nH]c2c1	-11*	i	i	i	2.7%*	i
Cc1[nH]c2ccccc2c1CN1CCCCC1	.	i	.	.	.	.
O=C1NC(=O)N(c2ccc(Cl)cc2)C(=O)/C1=C/c1coc2ccc(O)cc2c1=O	-5.9*	i	i	i	59%*	i
C[C@]12CCC3C(CC[C@@H]4C[C@H](O)CC[C@]34C)C1CCC2=O (stereo partly specified)	.	i	.	.	.	.
CCn1c(P(C)(=O)O)nc2cc(NC(=O)c3ccccc3F)ccc21	-12*	i	i	i	i	i
